The supplement of paper PMC11417369
± gives the standard deviation of the averaged measurements. Over roughly 25,000 sequences, “ln(normalized median fluorescence intensity)” has its median near 8.9; the highest 2% begin near 10. Many of the other results were omitted from the sample, so the highest values are more common in it than they were.

Test system: PfAP2-LT AP2 domain (GST-tagged)
Assay: gcPBM binding intensity (ln(normalized median fluorescence intensity)); higher = stronger DNA binding
Outline: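 Using an Agilent 4 × 180k array, primer-extended double-stranded 36-bp intergenic genomic probes and negative controls were exposed for 1 h to GST-fused P. falciparum DNA-binding domains expressed in E. coli. Binding was carried out in 1× PBS with 1% milk, 0.2 mg/ml BSA, 0.5% salmon testes DNA and 0.03% Triton X-100, and protein was detected with Alexa488 anti-GST antibody and a 488 nm scan. Binding intensity is the highest Masliner-normalised natural-log median intensity across replicate spots of either probe orientation.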

| Sequence | gcPBM binding intensity (ln) |
| --- | --- |
| TTAATATGAAAACTCTGTACCCAACCTTCTTATGGA [XGTACX_site2126] | 8.62 ± 0.28 |
| AATATATATATATATATATATTTTTGTTAGAATATG [XGTACX_negctrl_site58] | 8.95 ± 0.32 |
| TCATAGTATAGACACACACACACACGCATATAAATA [CACACA_site6915] | 9.92 ± 0.13 |
| TGAATAAATATATATACACACATATATGTATATATT [CACACA_site1642] | 8.95 ± 0.37 |
| ATCAAGCACCAACACACACACACACCCCCACCCACA [CACACA_site370] | 10.6 ± 0.11 |
| CTAAAATACGAACACACACACACATATAAATAAATA [CACACA_site7872] | 10.2 ± 0.33 |
| AAGACTGCACTTTAAGCACACAAATATATTTTTTTT [CACACA_site8337] | 8.86 ± 0.38 |
| GTTATTGAAAAAATAGTGCAATATAACAAAGTAAAA | 8.85 ± 0.48 |
| TACATATATATATACACACATACATATATATACGCA [CACACA_site792] | 9.11 ± 0.28 |
| TCTAACATATAATATTCACACACATATATATATTAT [CACACA_site8236] | 9.21 ± 0.43 |
| AGAAAAAAAAAACACACACACACACCCTCAATATAA [CACACA_site39] | 10.1 ± 0.11 |
| CAAACCCACGGACACACACACACAAAAATGATTAAA [CACACA_site5365] | 9.71 ± 0.38 |
| TATGATTTTTATATATGTACGTATGGTGTTTTACAA [XGTACX_site6100] | 8.76 ± 0.41 |
| GTTACACCAACAAACACACACACACCCACCCACAAA [CACACA_site2427] | 10.3 ± 0.16 |
| CACAAACACCCAAACACACACACACCGACATACATA [CACACA_site4410] | 10.1 ± 0.46 |
| GTTCATAAATTAAACACACACACACCGCTGGATACC [CACACA_site5779] | 9.77 ± 0.16 |
| AAGAAAATAAAAAGGTAAATATGTATAAATAAATAA [TGCATGCA_negctrl_site88] | 8.71 ± 0.47 |
| AATATCAATGATGTTACATGCAAGAGAATCCACAAA [TGCATGCA_site678] | 8.96 ± 0.42 |
| TACACGCATGGACACACACACACACCCATATATATA [CACACA_site4522] | 10.3 ± 0.35 |
| TATCTCATAGTATACACACACACACCCACCCATATA [CACACA_site1739] | 10.1 ± 0.11 |
| AAAAAATACAGACACACACACACACGCATATAAATA [CACACA_site7644] | 10.1 ± 0.25 |
| TAAAAAGGAAGACACACACACACATATATAAATATA [CACACA_site7657] | 10.2 ± 0.34 |
| TTTTTCTAATTATGCACACATATCAAAATATTCAAT [CACACA_site2749] | 8.79 ± 0.46 |

| Sequence | gcPBM binding intensity (ln) |
| --- | --- |
| CTAATGATCATATATACACACACACTAATAAAAAAA [CACACA_site9329] | 9.64 ± 0.14 |
| TATACCTTTTTATTCACACATATATGTCATATGTCA [CACACA_site5423] | 9.28 ± 0.5 |
| GGATATATTATATGTACACACACATATAAGGGATTA [CACACA_site7884] | 9.34 ± 0.31 |
| ACATGAAGATATTTTTGTCCGTACAAATTCATATGA [XGTACX_site1837] | 8.66 ± 0.23 |
| AGCACGCACAGACACACACACATATTTATATTTATA [CACACA_site6291] | 9.72 ± 0.39 |
| TTTATAAACAAATGAACACACAAACATATTTATATA [CACACA_site7478] | 8.86 ± 0.42 |
| TAGATACAGAAACACACACACACATACATATATACA [CACACA_site3437] | 9.97 ± 0.24 |
| ATATATATATATATATGTACATATTTCTCCATTTTT [XGTACX_site2869] | 9.61 ± 0.39 |
| ACCATATAAATAAACACACACACACCCATATATATA [CACACA_site2321] | 10 ± 0.36 |
| TTTATTAATAATTATACACACATATAAAATGAATAA [CACACA_site1359] | 8.58 ± 0.51 |
| TATATTATTTTATATTGTACATACCAAATATTATAT [XGTACX_site1693] | 8.68 ± 0.41 |
| TATATTAAGAAACACACACACATATATATATATATA [CACACA_site1609] | 9.82 ± 0.23 |
| TATACAGGAATATTTTTACACACTAATAATTATAAA [CACACA_site8477] | 8.73 ± 0.5 |
| TTGTAAGAAAAACACACACACACATATATATATATA [CACACA_site795] | 10.1 ± 0.014 |
| TGTACCTACAAAATATGATATATTTTTATAAATTGT [XGTACX_negctrl_site498] | 8.51 ± 0.47 |
| CCCTCCCCATGTTTAGTGCAAAAATATTTGAAATTG [GTGCAC_site9873] | 10.1 ± 0.057 |
| CTGATATATAGATGTAGTACATAAAAATGACGAATT [XGTACX_site5612] | 8.99 ± 0.47 |
| AACATATAAAAATATGCACACACAGGAATACAAACA [CACACA_site8127] | 9.89 ± 0.45 |
| GTTTGAATGGCGCACTGTACACATATATACATATAG [XGTACX_site8619] | 9.13 ± 0.26 |
| AAAGGTTTATCTGATACACACATAAGTGATCAGGTT [CACACA_site6233] | 8.83 ± 0.33 |
| TTTTAAGTTTTTGAATGTACGTAATTTGTAAATTCT [XGTACX_site2448] | 8.49 ± 0.47 |
| ACAAAAAAAATAAGCACACATATATATATATATATA [CACACA_site816] | 10.1 ± 0.38 |
